PLC-beta3 inh – human PLC-beta3 inhibitors, primary screen, biochemical, fluorescence | Purified PLC-beta3, fluorogenic substrate | inhibition, % at 12.2 µM | actives 0.18% (n = 370,000) | AID 720704, 2013; in the data active means inhibition above about 11%
Target sequence (Q01970 whole entry, looked up): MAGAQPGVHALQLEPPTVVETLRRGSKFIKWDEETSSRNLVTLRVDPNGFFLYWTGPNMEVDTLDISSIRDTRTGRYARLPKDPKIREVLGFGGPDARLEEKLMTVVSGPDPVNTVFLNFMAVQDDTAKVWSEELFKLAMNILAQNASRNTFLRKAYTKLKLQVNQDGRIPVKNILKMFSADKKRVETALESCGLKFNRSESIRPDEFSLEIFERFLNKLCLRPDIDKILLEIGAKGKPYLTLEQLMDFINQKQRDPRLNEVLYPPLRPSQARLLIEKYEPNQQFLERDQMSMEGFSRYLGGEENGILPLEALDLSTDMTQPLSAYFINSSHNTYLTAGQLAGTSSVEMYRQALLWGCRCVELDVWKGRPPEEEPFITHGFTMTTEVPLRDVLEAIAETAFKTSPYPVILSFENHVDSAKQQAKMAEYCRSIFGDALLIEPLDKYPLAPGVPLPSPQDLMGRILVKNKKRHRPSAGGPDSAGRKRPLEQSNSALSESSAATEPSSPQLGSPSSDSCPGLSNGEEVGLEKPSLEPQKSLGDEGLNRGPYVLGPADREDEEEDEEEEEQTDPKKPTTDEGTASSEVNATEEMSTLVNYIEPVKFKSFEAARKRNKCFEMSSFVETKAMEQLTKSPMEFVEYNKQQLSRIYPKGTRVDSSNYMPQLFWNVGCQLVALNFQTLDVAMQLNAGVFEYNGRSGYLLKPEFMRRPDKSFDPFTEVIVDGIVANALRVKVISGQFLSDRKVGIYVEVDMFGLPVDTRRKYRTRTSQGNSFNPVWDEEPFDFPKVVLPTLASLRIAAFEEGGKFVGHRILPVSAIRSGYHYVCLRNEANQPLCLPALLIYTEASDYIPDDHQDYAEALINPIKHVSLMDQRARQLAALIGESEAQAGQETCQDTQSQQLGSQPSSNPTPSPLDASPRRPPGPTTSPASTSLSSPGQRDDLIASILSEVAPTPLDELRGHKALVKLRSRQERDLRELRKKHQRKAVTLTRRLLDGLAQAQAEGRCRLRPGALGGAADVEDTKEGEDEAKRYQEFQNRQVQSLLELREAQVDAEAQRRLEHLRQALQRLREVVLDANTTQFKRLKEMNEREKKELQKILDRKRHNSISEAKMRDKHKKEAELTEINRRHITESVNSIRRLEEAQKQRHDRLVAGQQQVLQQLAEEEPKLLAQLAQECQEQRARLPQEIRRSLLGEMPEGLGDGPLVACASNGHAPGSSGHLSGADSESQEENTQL
MsrA inhibitor – bovine MsrA enzyme inhibitors, primary screen, biochemical, absorbance, HTS; Methionine sulfoxide reductase A (Bos taurus); purified bovine MsrA, absorbance read-out; inhibition, % at 15.5 µM; actives 0.75% (n = 360,000); AID 651718, 2012; in the data active means inhibition above about 4.5%
bovine MsrA act – bovine MsrA enzyme activators, primary screen, biochemical, absorbance, HTS | purified bovine MsrA, absorbance read-out | activation, % at 10.6 µM | actives 0.3% (n = 360,000) | AID 602163, 2012; in the data active means activation above about 7.5%
PLCg1 inh – PLC-gamma1 enzyme inhibitors, primary screen, biochemical, fluorescence, purified enzyme | 1-phosphatidylinositol 4,5-bisphosphate phosphodiesterase gamma-1 (Homo sapiens), P19174 | fluorogenic substrate | inhibition, % at 12.2 µM | actives 0.84% (n = 370,000) | AID 720700, 2013
PLCg1 ctr – PLC-gamma1 enzyme inhibitors, counter-screen for PLC-beta3 inhibitor project, biochemical, fluorescence | shares compounds with PLCg1 inh | purified PLC-gamma1, fluorogenic substrate | inhibition, % at 12.3 µM | actives 3.1% (n = 3,300) | AID 743258, 2014
PLCb3 confirm – PLC-beta3 inhibitor confirmation, biochemical, fluorescence, purified enzyme; shares compounds with PLCg1 inh; fluorogenic substrate fluorescence; inhibition, % at 12.3 µM; actives 1% (n = 3,300); AID 743261, 2014; in the data active means inhibition above about 11%
Large screens that a line does not name were inactive (follow-up assays come after a bar, where shown). Only some compounds are listed: those with a hit (about 1.9% of all), similar ones and a draw of the others. Unless noted, no stated cut-off is given here; in the data, active means inhibition above about 9.5%; inactive means the rest.

CC(=O)c1cccc(NC(=O)c2onc(C)c2Cl)c1	none
CC1(C)Cc2nc(Cl)c(C(N)=O)cc2CO1	PLCg1 inh 10 | PLCg1 ctr inactive | PLCb3 confirm inactive
CCn1cnc2scc(-c3ccc(OC)cc3)c2c1=O	none
CCOC(=O)c1nnsc1-c1ccc(-c2snnc2C(=O)OCC)cc1	none
COc1ccc(CC(=O)Nc2nc(-c3cc(OC)ccc3OC)cs2)cc1	none
CC(=O)Nc1ccc(NC(=O)CCCSc2nc3ccccc3[nH]2)cc1	PLCg1 inh 13 | PLCg1 ctr inactive | PLCb3 confirm inactive
Oc1ccc(C[C@@H]2CNCCN2CCc2cc(C(F)(F)F)cc(C(F)(F)F)c2)cc1	none
Cc1ccc(/C=N/n2c(-c3ccco3)n[nH]c2=S)s1	PLCg1 inh 11 | PLCg1 ctr inactive | PLCb3 confirm inactive
COc1ccc(CN=C2NC(=O)CC(C(=O)Nc3cc(C)cc(C)c3)S2)cc1 (stereo unspecified)	PLC-beta3 inh 17 | PLCg1 ctr inactive | PLCb3 confirm inactive
Cc1noc(C(=O)Nc2cccnc2)c1Cl	PLCg1 inh 11.7 | PLCg1 ctr inactive | PLCb3 confirm inactive
CC(C(=O)O)N1C(=O)/C(=C/C=C/c2ccco2)SC1=S (stereo unspecified)	PLCg1 inh 37 | PLCg1 ctr 20 | PLCb3 confirm inactive
Cc1ccc(CN2CCCCC(NC(=O)c3ccc(Br)cc3)C2=O)cc1 (stereo unspecified)	none (no result: MsrA inhibitor, bovine MsrA act)
Cc1cc(C)c(C(=O)/C=C/C=C/c2ccccc2)c(=O)[nH]1	none
CCN(CC)S(=O)(=O)c1ccc2c(c1)c(=O)c(C(=O)NCc1cccs1)cn2C	PLCg1 inh 9.6 | PLCg1 ctr inactive | PLCb3 confirm inactive
O=S(=O)(c1ccc(F)cc1)N1CCCc2nc(-c3ccccc3)ccc21	none (no result: bovine MsrA act)
COc1ccccc1NC(=S)N/N=C/c1ccc(O)cc1	none
CN(C)S(=O)(=O)NC(c1ccccc1)c1ccccc1	PLCg1 inh 12 | PLCg1 ctr inactive | PLCb3 confirm inactive
O=C(O)c1ccc(S(=O)(=O)N2CCCc3ccccc32)cc1	PLCg1 inh 9.9 | PLCg1 ctr inactive | PLCb3 confirm inactive
CN(C)S(=O)(=O)c1ccc(NC(=O)CN2CCN(C(c3ccccc3)c3ccccc3)CC2)cc1	PLCg1 inh 11 | PLCg1 ctr inactive | PLCb3 confirm inactive
CC(C)NC(=O)C1(C)CCN1C/C=C/c1ccccc1 (stereo unspecified)	PLCg1 inh 12.4 | PLCg1 ctr inactive | PLCb3 confirm inactive
COc1ccc(C=CC(=O)c2c(N)n(C)c(=O)n(C)c2=O)cc1	none (no result: bovine MsrA act)
NC(=O)c1ccc(NC(=O)COC(=O)c2ccccc2SCC(=O)N2CCCC2)cc1	none
Cc1cc(C)nc(NNC2=CC(=[N+]3CCCCC3)CC(C)(C)C2)n1	none
Cc1ccc(C(=O)NC(C)CCc2ccccc2)cc1[N+](=O)[O-] (stereo unspecified)	PLCg1 inh 12.7 | PLCg1 ctr inactive | PLCb3 confirm inactive
CCC(C)CNC(=O)c1oc(=O)c2ccccc2c1-c1ccc(C)cc1 (stereo unspecified)	none (no result: MsrA inhibitor, bovine MsrA act)
CCN(CC)S(=O)(=O)c1ccc(C(=O)OCn2nnc3ccccc3c2=O)cc1	PLC-beta3 inh 16.9 | PLCg1 ctr inactive | PLCb3 confirm inactive
O=C(CSc1nc2ccccc2[nH]1)NCc1ccccc1	PLCg1 inh 14 | PLCg1 ctr inactive | PLCb3 confirm inactive
COc1cc(N)c(Cl)cc1C(=O)NC1CCN(CCCOc2ccc(F)cc2)CC1OC (stereo unspecified)	PLCg1 inh 11.2 (no result: MsrA inhibitor, bovine MsrA act) | PLCg1 ctr inactive | PLCb3 confirm inactive
